Source: PubChem (National Center for Advancing Translational Sciences (NCATS))
Shown is part of a subset that was picked to be rich in hits.
PKM2 inhibitor – inhibitors of human pyruvate kinase M2; P14618; purified PKM2, ATP generation, Kinase-Glo luminescence; Potency, µM (doses to about 57.5 µM), for inactives: top-dose activity change, negative = inhibition, most hits filed as inhibitors; 260,000 tested, 0.058% active; active = well fitted inhibition curve with a large enough effect; note: nearly all actives have a fitted effect of over 60% in size
Target sequence (P14618 whole entry, looked up): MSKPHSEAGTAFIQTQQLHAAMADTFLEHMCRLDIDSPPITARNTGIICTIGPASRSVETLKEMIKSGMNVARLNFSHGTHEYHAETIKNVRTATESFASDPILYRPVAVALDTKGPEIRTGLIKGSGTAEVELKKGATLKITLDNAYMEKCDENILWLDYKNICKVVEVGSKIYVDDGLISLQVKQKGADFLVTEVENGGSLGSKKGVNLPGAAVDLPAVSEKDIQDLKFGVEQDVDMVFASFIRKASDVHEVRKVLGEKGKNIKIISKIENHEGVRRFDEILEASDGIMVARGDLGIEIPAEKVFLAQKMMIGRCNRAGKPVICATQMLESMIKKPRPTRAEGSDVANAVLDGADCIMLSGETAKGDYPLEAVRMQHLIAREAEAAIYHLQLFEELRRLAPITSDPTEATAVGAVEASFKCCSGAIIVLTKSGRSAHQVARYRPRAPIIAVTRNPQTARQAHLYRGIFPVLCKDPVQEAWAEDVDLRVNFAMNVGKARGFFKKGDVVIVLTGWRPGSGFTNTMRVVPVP
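Coupled luciferase luminescence (Kinase-Glo) detects ATP generated from 0.1 mM ADP and 0.5 mM PEP in imidazole buffer pH 7.2 with KCl, MgCl2; 1 h at room temperature. Enzyme at intermediate activity; normalized to uninhibited and no-enzyme controls.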
Starred values were filed as active, the others as inactive. Potency is the fitted concentration of half-maximal effect.

SMILES | PKM2 inhibitor
Cc1ccc(C(=O)O/N=C(\N)c2ccccc2)c(Cl)c1 | 18µM*
CCOC(=O)C(Cc1ccccc1)C(=O)Nc1nccs1 (stereo not drawn) | 45%
CCOC(=O)CC(=O)Nc1ccsc1C(N)=O | 36%
c1ccc(-c2noc(-c3ccncc3)n2)nc1 | 14µM*
c1ccc2[nH]c(CSc3nnc(-c4ccncc4)o3)nc2c1 | 134%
CCOc1ccc(NS(=O)(=O)c2ccc(NC(=O)c3cccnc3)c(OC)c2)cc1 | 31%
CCCCNc1nnc(SCC(=O)c2c[nH]c3ccccc23)s1 | 30%
O=C(/C=C/c1ccccc1[N+](=O)[O-])NCCc1ccc(F)cc1 | 3%
CCOC(=O)c1c(-c2ccc(C)o2)csc1NC(=O)COC(=O)c1cccs1 | 66%
CC(=O)c1sc(NC(=O)c2ccc(Cn3cc(Br)cn3)o2)nc1C | 69%
O=C1NC(=S)S/C1=C1\Sc2ccccc2N1CCCS(=O)(=O)O | 11µM*
Cc1cccc(N2CCN(C(=O)c3c(Cl)cnn3C)CC2)c1C | 36%
COc1cc(NS(=O)(=O)c2ccc(C)cc2)ccc1-n1cnnn1 | 58%
CCn1c(C)nc2cc(-c3nc4n(n3)Cc3ccccc3-4)ccc21 | 16µM*
COc1ccc(S(=O)(=O)N2CCN(S(=O)(=O)c3ccc4c(c3)OCCO4)CC2)cc1C | 161%
Clc1ccccc1Nc1nnc(-c2ccncc2)s1 | 13µM*
C/C(=N/NC(=O)c1cccs1)c1c(C)[nH]n(-c2nc3ccccc3s2)c1=O | 14µM*
COC(=O)N1[C@H](C)C=C[C@]1(Cc1ccccc1)C(=O)NCc1ccc(C)o1 | 45%
O=C(CCSc1ccc(Br)cc1)Nc1cccnc1 | 43%
Cc1ccc(C)c(S(=O)(=O)N2CCN(C(=O)CSc3ccccc3F)CC2)c1 | 36%
CCCNc1nc(Cl)nc(NCc2cccnc2)n1 | 30%
COc1ccc2nc(/N=C/c3c(C)[nH]n(-c4ccc(C)cc4)c3=O)sc2c1 | 14µM*
O=c1c2sccc2nc(SCc2cc(=O)n3ccccc3n2)n1Cc1ccccn1 | 70%
C=CCN1CCc2c(cc(O)c(O)c2Cl)C(c2cccc(C)c2)C1 (stereo not drawn) | 33%
Cc1ccc(-c2cc(C(=O)N3CCN(c4ncccn4)CC3)c3cc(Br)ccc3n2)o1 | 91%
SMILES | PKM2 inhibitor
Cn1c(=O)c(Nc2ccc(O)cc2)c2c3c(cccc31)C(=O)c1ccccc1-2 | 39%
COc1ccc(S(=O)(=O)N2CCN(C(=O)c3cccs3)CC2)cc1 | 80%
c1cc(-c2nnc(-c3ccncc3)o2)ccn1 | 72%
COc1ccccc1NC(CC(=O)c1ccccc1)C(=O)OCC(=O)c1ccc(F)cc1 (stereo not drawn) | 6%
O=C(CSc1ncn[nH]1)Nc1ccc(Br)cc1F | 9%
Cc1nn(CCC(=O)N2CCN(S(=O)(=O)c3ccc(Cl)cc3)CC2)c(C)c1C | 68%
CCc1cccc(NS(=O)(=O)c2ccc3c(c2)NC(=O)CO3)c1 | 52%
CCN(CC)CCn1c(C)nc2ccccc21 | 0%
COc1cccc(NC(=O)CCN2C(=O)c3ccc([N+](=O)[O-])cc3C2=O)c1 | 54%
Cc1cc(C)n2nc(C(=O)N/N=C/c3c4ccccc4cc4ccccc34)nc2n1 | 36%
Cc1cc(C)c(NC(=O)NC(=O)c2cccc(F)c2)c(C)n1 | 31%
COc1ccc2nc(NC(=O)c3ccoc3C)sc2c1 | 16µM*
O=C(OCCNc1ncc(C(F)(F)F)cc1Cl)c1ccc(S(=O)(=O)N2CCOCC2)cc1 | 65%
Cc1ccc(-c2cc(-c3ccc(C)o3)nc(N)c2C#N)cc1 | 58%
Cc1ccc(-c2cc(C(=O)Nc3ccccc3C)c3ccccc3n2)o1 | 43%
CCOc1ccccc1NC(=O)CSc1nc2c(c(=O)n(C)c(=O)n2C)n1C | 43%
COc1ccc(CN2CCN(C(=O)CC(C)C)CC2)cc1 | 49%
COc1ccc(-c2cc3nc(C)n(N)c(=O)c3s2)cc1 | 4µM*
Cc1ccsc1/C=N/Nc1nc(=O)[nH]nc1C | 14µM*
COc1ccc(S(=O)(=O)NCC2CCCN(C(=O)c3ccccc3)C2)cc1 (stereo not drawn) | 64%
CCOCCCNC(=O)/C(C#N)=C/c1ccc(C)o1 | 32%
O=C(NC1CC1)C1=C[C@@H](c2csc3ccccc23)C[C@@H](OCCCCO)O1 | 91%
COc1cccc2nc3cc(C)c(C)cc3nc12 | 14µM*
Cc1ccc(-n2nnc(-c3nccn3C)n2)cc1 | 16µM*
COc1ccc(NC(=O)c2ccccn2)cc1 | 14µM*
SMILES | PKM2 inhibitor
COc1c(O)c(O)cc2c1oc1c3cc(C)ccc3oc(=O)c21 | 46%
Cc1ccc(-c2nc(-c3ccccn3)no2)cc1 | 10µM*
Cn1c(Cn2cnc3ccccc32)nc2ccccc21 | 59%
Cc1cc(NC(=O)c2ccco2)ccc1NC(=O)c1ccco1 | 14µM*
Cc1ccc(C2=NOC(=O)/C2=C\C=C\c2ccccc2)cc1 | 34%
Cc1ccccc1NC(=O)C1CCCN1/C=C/C(=O)C(F)(F)F (stereo not drawn) | 40%
CS(=O)(=O)Nc1ccc(C(=O)NCc2ccc3c(c2)OCO3)cc1 | 51%
COc1cc(C2Oc3ccccc3C=C2[N+](=O)[O-])cc(OC)c1OC (stereo not drawn) | 46%
C=CCc1ccc(OCC(O)CN2CCCCC2C)c(OC)c1 (stereo not drawn) | 15%
O=C(COc1ccc(Br)cc1F)N1CCN(c2ncccn2)CC1 | -2%
c1ccc(-c2nc(-c3ccco3)cs2)nc1 | 41%
CCNc1sc(C(=O)c2cccs2)c(N)c1-c1nc2ccccc2s1 | 44%
COc1ccc(S(=O)(=O)c2nnn(-c3cccc(Cl)c3)c2N)cc1 | 49%
O=C(COc1ccc(S(=O)(=O)N2CCc3ccccc32)cc1Cl)NCc1ccccn1 | 98%
CNc1ccccc1-c1nc2ccccc2n(C)c1=O | 1%
O=P(O)(CCc1ccncc1)CN1CCCCC1 | -15%
CCN(CC)S(=O)(=O)c1ccc2c(c1)nc(SCc1nc3ccsc3c(=O)[nH]1)n2CC | 66%
O=C(CSc1nc2ccccc2n1Cc1ccccc1Cl)N/N=C/c1ccccc1C(=O)O | 73%
O=C(Nc1ccccn1)c1onc2c1CCCC2 | 14µM*
Cc1cccc(N2CCN(C(=O)c3c(C)nn(Cc4ccccc4Cl)c3C)CC2)c1C | 84%
Cc1nc2cc(NCc3ccccc3O)ccc2n1Cc1ccccc1 | 109%
COc1ccc(/C=C/C(=O)NCCNC(=O)c2ccccc2)cc1OC | 38%
COC(=O)c1cc(O)cc(OC)c1Oc1cc(C)cc(O)c1C(=O)O | 43%
COc1ccc(S(=O)(=O)N2CCN(C(=O)NCc3ccc(C)cc3)CC2)cc1 | 63%
Clc1cccc(Cl)c1COc1ccccc1CNn1cnnc1 | 41%
SMILES | PKM2 inhibitor
O=C(CSc1n[nH]c(=O)n1C1CC1)NCc1ccccc1Cl | 69%
Cc1ccc(-c2cc(C(=O)Nc3ccccn3)c3ccccc3n2)o1 | 33%
COc1ccc(C/C(N)=N/OC(=O)c2cccc([N+](=O)[O-])c2)cc1 | 37%
O=[N+]([O-])c1ccc2c(OCc3nnc(-c4ccccc4Br)o3)ncnc2c1 | 43%
c1ccc(-c2noc(-c3ccc4c(c3)OCO4)n2)nc1 | 8.9µM*
Cc1cc(-c2nnc(SCC(=O)Nc3nccs3)o2)no1 | 90%
COc1cccc(CNc2nc3ccccc3n2C)c1O | 37%
O=C(N/N=C/c1ccncc1)c1cc([N+](=O)[O-])cc([N+](=O)[O-])c1O | 31%
O=C(N1CCOCC1)N1CCN(S(=O)(=O)c2ccc(F)cc2)CC1 | 32%
CCCS(=O)(=O)N1CCN(S(=O)(=O)c2ccccc2)CC1 | 36%
N/C(=N\OC(=O)c1ccc(Cl)cc1Cl)c1ccccn1 | 14µM*
Cc1ccc(C(=O)COc2nc(C)nc3ccccc23)cc1 | 42%
CCOC(=O)c1c(-c2ccc(C)o2)csc1NC(=O)COC(=O)c1ccc(NC(N)=O)cc1 | 33%
COc1ccccc1CNC(=O)C1=CCN(S(=O)(=O)c2ccc(C)cc2)CC1 | 51%
